Source: the supplement of paper PMC11732987, “Enantioselective OTUD7B fragment discovery through chemoproteomics screening and high-throughput optimisation” (Communications Chemistry, 2025)

Tests used:
Test in all cases: log2 ratio of Biotin-Ahx-Ub-VS probe labelling (fragment/DMSO); higher = less target engagement (more negative = stronger competition), active = hit call of the paper (q ≤ 0.05, log2 ratio ≤ -1)
Conditions in all cases: compound concentration: 200 uM; treatment time: 3 h
USP42 = molecular target: T1, USP42 (UniProt Q9H9J4)
T1 sequence (whole entry): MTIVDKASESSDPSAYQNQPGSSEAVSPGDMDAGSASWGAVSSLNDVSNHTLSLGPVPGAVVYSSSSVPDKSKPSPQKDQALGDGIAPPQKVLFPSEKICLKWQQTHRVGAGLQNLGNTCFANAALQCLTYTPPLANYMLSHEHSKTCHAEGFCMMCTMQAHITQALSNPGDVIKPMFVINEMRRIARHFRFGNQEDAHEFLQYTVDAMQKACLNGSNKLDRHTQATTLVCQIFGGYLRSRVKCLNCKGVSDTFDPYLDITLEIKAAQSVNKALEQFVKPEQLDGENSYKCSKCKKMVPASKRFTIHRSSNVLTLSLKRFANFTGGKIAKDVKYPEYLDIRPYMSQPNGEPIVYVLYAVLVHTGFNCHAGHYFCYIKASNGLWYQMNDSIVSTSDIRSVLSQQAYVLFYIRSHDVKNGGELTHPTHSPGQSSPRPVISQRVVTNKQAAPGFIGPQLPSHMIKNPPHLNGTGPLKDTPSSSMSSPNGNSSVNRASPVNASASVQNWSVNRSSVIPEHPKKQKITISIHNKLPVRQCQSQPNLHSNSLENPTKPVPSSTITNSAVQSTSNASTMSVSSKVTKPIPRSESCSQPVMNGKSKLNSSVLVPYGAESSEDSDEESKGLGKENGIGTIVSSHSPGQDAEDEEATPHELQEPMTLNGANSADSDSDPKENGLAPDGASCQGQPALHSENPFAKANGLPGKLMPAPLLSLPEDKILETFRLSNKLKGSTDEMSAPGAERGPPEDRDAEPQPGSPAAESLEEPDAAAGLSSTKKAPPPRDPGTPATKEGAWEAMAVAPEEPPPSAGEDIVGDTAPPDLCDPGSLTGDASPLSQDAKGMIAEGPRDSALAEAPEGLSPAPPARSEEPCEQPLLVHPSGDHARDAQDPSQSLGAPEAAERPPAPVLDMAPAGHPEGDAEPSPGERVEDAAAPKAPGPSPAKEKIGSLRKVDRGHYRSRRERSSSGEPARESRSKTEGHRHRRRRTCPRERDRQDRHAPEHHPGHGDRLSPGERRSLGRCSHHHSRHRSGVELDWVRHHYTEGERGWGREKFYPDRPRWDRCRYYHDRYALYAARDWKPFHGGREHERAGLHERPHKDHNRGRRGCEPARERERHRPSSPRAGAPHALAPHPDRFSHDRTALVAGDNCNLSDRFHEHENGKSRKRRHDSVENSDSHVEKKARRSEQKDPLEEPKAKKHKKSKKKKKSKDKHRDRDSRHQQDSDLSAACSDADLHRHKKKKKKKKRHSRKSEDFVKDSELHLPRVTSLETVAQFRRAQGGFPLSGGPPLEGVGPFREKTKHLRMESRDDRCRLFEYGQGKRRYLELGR
Procedure, shortened: (§1)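 Each value is an average log2 ratio of fragment to vehicle, tested by unpaired t-test. The underlying Spectronaut label-free quantities were global-median-normalised, and only proteins with ≥2 unique peptides were included. Triplicate HEK293T lysate samples (495 µg) were exposed to fragment at 200 µM or vehicle for 3 h, then to Biotin-Ahx-Ub-VS at 0.5 µM final for 1 h, before NeutrAvidin enrichment of labelled DUBs, LysC and trypsin digestion, and diaPASEF LC-MS/MS.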

USP46 = USP46 (UniProt P62068)
Procedure, shortened: as §1

USP47 = molecular target: T2, USP47 (UniProt Q96K76)
T2 sequence (whole entry): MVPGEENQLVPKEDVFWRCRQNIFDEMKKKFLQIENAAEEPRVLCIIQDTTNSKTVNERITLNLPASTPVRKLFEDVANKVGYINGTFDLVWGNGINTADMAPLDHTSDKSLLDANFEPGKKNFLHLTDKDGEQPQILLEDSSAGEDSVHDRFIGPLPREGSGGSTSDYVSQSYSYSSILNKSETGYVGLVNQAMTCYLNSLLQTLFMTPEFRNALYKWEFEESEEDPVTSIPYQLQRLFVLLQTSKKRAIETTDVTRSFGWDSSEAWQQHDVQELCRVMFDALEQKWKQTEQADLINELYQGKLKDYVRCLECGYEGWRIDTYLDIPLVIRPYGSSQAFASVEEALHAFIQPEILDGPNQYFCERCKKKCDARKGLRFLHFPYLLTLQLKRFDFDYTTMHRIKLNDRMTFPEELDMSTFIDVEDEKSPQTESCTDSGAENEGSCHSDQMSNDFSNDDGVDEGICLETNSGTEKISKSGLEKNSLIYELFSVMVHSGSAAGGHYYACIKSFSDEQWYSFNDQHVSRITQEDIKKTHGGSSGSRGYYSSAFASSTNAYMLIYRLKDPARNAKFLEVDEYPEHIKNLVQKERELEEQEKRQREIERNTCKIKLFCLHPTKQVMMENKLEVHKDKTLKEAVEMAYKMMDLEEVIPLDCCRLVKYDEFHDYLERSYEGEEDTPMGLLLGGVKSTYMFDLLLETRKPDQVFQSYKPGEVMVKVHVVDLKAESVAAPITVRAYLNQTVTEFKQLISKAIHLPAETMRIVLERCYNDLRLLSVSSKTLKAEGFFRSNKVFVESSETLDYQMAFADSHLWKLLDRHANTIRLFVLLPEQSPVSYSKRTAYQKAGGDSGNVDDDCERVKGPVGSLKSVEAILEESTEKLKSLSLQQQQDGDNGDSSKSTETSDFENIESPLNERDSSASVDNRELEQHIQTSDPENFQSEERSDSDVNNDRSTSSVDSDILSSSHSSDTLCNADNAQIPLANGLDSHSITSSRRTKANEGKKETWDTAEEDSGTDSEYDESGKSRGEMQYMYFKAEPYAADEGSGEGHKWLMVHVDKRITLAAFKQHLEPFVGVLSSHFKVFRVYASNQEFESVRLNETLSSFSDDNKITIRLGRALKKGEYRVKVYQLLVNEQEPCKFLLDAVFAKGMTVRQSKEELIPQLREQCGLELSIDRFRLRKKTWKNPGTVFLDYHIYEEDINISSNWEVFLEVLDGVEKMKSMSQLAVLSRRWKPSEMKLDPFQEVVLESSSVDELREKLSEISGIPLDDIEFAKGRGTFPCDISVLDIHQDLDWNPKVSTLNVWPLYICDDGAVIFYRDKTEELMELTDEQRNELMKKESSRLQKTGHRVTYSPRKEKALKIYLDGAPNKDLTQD
Procedure, shortened: as §1

USP48 = molecular target: T3, USP48 (UniProt Q86UV5)
T3 sequence (whole entry): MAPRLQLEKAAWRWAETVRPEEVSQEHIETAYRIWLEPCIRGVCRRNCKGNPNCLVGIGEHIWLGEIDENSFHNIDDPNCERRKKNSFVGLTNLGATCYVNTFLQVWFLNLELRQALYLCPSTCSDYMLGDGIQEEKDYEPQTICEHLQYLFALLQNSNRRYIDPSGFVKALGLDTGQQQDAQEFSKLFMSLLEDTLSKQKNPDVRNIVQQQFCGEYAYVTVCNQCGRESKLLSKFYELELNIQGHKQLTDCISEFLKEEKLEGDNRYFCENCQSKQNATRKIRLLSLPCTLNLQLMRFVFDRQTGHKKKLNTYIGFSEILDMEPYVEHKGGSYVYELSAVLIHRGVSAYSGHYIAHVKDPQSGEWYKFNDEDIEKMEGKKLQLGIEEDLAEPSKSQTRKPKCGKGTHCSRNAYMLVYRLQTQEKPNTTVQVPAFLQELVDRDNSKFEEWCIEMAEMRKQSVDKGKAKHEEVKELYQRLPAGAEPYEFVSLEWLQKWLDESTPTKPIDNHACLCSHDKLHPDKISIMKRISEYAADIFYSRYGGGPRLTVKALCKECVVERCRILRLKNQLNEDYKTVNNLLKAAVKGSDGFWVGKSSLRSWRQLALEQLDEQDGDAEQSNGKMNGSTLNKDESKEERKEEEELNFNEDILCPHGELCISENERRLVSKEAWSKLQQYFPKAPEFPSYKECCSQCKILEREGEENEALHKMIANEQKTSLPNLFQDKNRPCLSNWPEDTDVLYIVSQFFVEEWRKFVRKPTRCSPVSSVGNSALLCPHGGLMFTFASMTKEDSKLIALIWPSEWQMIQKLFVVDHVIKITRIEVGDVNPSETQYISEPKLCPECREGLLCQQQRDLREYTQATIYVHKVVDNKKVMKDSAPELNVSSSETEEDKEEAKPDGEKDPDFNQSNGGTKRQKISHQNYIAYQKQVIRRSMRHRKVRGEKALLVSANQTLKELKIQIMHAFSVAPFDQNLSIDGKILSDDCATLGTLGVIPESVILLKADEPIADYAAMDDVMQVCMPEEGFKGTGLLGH
Procedure, shortened: as §1

USP5 = molecular target: T4, USP5 (UniProt P45974)
T4 sequence (whole entry): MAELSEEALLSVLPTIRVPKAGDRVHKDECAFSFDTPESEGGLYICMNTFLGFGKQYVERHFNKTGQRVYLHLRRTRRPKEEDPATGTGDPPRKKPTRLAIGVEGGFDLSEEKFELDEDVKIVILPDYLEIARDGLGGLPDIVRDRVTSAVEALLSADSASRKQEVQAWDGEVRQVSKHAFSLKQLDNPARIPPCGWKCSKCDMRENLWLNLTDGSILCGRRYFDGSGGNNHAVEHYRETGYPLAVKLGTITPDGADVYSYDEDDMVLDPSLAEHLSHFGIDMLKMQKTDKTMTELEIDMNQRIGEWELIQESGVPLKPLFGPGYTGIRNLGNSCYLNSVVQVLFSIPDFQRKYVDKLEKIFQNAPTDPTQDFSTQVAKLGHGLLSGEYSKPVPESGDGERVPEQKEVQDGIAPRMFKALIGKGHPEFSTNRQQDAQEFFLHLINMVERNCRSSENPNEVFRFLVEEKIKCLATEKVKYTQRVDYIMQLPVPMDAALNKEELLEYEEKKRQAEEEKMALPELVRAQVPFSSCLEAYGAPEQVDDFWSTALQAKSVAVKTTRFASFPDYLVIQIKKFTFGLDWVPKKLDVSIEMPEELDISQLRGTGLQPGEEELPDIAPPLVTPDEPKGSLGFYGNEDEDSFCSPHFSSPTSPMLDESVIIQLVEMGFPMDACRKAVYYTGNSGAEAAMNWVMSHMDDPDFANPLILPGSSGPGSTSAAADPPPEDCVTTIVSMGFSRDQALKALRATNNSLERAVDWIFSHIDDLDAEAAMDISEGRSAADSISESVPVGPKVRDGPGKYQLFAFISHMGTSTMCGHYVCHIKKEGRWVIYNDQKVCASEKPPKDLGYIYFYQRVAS
Procedure, shortened: as §1

USP54 = USP54 (UniProt Q70EL1)
Procedure, shortened: as §1

USP7 = USP7 (UniProt Q93009)
Procedure, shortened: as §1

USP8 = molecular target: T5, USP8 (UniProt P40818)
T5 sequence (whole entry): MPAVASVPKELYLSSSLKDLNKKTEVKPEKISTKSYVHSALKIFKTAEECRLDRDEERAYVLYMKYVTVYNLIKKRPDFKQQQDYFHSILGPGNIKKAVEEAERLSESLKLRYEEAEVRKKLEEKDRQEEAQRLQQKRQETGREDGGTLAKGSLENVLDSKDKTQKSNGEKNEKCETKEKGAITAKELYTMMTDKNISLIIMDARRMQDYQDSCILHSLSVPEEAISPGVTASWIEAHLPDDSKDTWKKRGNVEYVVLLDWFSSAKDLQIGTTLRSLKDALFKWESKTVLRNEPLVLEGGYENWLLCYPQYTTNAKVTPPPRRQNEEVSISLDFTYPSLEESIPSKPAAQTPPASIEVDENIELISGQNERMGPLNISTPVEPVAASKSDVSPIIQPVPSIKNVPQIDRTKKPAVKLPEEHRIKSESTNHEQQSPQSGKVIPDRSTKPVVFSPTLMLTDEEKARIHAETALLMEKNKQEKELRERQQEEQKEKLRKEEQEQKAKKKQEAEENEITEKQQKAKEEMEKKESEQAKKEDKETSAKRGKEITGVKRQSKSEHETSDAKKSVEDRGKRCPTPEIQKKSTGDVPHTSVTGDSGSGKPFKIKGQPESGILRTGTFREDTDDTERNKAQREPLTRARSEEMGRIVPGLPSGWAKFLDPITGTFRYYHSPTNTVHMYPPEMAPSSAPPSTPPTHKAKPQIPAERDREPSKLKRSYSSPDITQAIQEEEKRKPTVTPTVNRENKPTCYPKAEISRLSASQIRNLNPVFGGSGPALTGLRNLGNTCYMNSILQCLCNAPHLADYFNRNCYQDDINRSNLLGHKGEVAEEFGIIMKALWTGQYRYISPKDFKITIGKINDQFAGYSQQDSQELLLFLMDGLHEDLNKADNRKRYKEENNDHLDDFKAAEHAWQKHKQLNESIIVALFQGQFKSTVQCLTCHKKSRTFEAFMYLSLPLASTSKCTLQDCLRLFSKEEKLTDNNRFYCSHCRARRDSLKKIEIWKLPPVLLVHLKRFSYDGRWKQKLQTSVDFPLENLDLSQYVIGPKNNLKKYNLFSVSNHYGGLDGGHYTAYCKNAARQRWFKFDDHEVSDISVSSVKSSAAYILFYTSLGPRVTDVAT
Procedure, shortened: as §1

USP9X = USP9X (UniProt Q93008)
Procedure, shortened: as §1

UniProt O00487 = molecular target: UniProt O00487
Procedure, shortened: as §1

Measured: log2 ratio of Biotin-Ahx-Ub-VS probe labelling

Sequence of USP9X (Q93008 whole entry): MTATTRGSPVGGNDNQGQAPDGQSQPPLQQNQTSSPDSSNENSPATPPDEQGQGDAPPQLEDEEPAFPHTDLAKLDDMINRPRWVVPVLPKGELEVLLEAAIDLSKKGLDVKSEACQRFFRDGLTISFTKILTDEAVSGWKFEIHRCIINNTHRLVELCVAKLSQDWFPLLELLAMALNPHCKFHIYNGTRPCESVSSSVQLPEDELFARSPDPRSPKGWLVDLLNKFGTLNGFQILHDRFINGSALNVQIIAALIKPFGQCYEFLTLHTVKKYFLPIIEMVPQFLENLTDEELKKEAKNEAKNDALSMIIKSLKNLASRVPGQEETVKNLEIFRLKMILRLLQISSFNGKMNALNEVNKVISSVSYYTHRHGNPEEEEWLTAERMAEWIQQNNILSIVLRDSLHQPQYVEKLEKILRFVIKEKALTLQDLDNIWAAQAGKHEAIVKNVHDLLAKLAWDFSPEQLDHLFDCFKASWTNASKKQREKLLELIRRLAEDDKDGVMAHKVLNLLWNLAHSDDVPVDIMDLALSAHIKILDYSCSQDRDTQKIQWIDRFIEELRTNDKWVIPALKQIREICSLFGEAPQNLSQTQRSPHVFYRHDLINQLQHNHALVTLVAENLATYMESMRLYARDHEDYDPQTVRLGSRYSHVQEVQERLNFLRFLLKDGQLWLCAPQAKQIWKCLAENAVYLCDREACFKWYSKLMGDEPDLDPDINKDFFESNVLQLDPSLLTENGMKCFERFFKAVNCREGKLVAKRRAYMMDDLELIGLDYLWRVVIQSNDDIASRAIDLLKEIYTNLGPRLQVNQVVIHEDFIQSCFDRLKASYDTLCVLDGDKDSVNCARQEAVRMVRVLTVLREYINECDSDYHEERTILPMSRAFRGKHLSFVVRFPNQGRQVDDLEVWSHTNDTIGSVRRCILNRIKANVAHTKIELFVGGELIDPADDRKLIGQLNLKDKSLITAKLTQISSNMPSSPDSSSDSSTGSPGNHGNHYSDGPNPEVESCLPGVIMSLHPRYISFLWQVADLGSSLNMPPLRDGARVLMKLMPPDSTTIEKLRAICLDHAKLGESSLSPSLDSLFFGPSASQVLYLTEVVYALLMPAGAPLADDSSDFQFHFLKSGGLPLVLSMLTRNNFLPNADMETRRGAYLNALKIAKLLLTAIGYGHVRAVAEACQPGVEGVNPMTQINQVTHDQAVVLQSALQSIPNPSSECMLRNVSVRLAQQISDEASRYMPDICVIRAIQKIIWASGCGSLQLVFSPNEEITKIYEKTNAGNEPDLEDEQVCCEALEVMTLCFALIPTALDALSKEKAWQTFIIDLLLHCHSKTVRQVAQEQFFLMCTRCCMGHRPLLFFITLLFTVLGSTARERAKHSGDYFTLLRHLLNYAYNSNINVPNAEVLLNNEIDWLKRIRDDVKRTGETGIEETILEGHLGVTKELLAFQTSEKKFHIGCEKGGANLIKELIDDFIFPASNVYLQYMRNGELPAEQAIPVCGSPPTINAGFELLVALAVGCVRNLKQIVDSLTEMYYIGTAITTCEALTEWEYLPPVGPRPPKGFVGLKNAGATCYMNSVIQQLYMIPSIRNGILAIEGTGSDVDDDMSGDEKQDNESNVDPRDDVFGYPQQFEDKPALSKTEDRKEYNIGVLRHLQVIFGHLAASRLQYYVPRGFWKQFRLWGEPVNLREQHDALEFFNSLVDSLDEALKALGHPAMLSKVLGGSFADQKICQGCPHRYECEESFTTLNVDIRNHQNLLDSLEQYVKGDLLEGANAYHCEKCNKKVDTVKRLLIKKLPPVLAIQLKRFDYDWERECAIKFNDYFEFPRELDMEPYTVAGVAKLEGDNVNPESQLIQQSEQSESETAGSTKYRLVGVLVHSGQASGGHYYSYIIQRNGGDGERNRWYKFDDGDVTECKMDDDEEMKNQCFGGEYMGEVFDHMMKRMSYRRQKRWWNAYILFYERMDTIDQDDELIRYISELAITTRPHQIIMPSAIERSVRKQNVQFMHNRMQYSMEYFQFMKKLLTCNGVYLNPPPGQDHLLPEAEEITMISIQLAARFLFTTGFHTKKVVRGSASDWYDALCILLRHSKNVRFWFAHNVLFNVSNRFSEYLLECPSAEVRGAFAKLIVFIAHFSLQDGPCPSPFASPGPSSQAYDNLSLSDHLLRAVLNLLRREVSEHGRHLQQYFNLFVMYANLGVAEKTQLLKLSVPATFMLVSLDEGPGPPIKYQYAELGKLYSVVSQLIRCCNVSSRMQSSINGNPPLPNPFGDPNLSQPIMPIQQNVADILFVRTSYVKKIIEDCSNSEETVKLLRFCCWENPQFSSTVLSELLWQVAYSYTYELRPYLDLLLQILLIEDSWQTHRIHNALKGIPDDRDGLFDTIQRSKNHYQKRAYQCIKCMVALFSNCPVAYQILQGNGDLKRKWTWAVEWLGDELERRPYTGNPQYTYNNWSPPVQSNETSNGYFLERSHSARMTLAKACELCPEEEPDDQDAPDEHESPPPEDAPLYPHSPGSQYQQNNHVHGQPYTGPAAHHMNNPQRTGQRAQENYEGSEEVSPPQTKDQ
Sequence of UniProt O00487 (O00487 whole entry): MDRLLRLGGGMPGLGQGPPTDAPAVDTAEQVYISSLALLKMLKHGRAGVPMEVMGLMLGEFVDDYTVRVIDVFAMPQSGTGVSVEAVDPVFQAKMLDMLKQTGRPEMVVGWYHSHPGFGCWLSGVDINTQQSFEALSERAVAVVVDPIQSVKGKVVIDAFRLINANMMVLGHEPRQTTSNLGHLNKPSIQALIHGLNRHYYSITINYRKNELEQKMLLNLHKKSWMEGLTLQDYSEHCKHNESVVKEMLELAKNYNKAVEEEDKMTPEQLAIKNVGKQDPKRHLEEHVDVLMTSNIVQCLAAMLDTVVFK
Sequence of USP46 (P62068 whole entry): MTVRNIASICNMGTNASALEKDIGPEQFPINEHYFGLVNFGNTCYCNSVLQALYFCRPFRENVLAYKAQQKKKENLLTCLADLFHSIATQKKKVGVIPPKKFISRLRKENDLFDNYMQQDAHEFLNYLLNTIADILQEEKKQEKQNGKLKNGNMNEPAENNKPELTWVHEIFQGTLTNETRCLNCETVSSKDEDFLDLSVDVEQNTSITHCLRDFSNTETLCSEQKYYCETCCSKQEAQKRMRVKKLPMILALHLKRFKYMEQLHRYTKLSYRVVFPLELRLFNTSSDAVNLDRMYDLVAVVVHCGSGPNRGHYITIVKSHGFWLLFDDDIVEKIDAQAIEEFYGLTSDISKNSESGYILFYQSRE
Sequence of USP7 (Q93009 whole entry, looked up): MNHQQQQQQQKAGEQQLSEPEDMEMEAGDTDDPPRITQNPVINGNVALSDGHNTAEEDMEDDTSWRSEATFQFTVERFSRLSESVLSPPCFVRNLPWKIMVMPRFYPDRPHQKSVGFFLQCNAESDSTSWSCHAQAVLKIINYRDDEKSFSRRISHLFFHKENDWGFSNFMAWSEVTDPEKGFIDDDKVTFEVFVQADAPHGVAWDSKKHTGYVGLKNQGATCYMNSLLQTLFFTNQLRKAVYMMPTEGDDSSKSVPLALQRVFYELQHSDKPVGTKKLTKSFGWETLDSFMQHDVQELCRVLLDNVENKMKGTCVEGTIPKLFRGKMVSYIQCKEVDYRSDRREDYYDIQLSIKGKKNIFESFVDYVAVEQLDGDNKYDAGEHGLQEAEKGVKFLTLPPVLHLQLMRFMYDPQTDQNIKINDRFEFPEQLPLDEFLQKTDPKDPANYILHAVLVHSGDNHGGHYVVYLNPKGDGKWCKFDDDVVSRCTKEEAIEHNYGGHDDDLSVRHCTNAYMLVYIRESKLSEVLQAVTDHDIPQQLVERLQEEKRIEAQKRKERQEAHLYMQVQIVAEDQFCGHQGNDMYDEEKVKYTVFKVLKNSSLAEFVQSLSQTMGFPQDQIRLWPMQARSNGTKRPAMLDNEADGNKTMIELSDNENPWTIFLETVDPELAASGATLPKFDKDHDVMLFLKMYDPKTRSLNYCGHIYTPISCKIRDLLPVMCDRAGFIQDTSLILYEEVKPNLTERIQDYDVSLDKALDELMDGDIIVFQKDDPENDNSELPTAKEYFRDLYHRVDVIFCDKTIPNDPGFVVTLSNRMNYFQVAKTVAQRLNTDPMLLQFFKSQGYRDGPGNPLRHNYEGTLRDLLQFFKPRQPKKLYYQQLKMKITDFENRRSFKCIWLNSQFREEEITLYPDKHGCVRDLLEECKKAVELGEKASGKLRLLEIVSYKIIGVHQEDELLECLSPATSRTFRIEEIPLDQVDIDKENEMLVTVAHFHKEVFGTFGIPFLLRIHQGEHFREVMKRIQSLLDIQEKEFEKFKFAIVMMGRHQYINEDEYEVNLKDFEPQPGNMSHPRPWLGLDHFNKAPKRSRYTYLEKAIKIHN

O=C(CCl)NCCc1ccc2c(c1)OCCO2
inactive: USP42 0.217 | USP46 0.147 | USP47 0.109 | USP48 -0.413 | USP5 -0.336 | USP54 0.647 | USP7 -0.433 | USP8 0.0104 | USP9X -0.26 | UniProt O00487 -0.093
